Among all 50,000 compounds or so, about 800 (1.6%) showed an effect of 50% or more. For the sample, strong results were picked, then their nearest neighbours and some compounds at random.
Target: Bcl-2-like protein 10 (Homo sapiens) (UniProt Q9HD36)
Test: Phenotype converters, Bcl-B/TR3 peptide binding displacement, primary biochemical FP (AID 1240);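 note: 0% = Bcl-B with tracer peptide and DMSO and 100% = tracer peptide lacking Bcl-B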
Details: GST-Bcl-B / FITC-TR3 peptide fluorescence polarization; stronger effect = higher value; compound at 3.75 mg/L

Chain of Bcl-2-like protein 10 (Homo sapiens) (Q9HD36 whole entry, looked up): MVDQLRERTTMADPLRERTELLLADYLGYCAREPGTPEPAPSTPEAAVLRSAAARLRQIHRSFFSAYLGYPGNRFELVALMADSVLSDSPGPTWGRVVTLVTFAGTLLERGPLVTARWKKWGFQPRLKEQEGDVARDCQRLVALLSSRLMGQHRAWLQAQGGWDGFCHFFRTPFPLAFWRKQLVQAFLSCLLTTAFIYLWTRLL

Row | Compound | displacement [%]
1 | COc1cc(/C=C2\C(=O)NN(c3ccccc3)C2=O)cc(OC)c1OC | -6.6
2 | O=C1/C(=C\c2cccc(Br)c2)SC(=S)N1c1cccc(C(F)(F)F)c1 | 18.2
3 | COc1cccc2c1NC(c1ccccc1Br)C1CC=CC21 (configuration not stated) | -4.2
4 | CC(C)c1ccc(N2C(=O)NC(=O)/C(=C/c3ccccc3O)C2=O)cc1 | 0.6
5 | Cc1ccc(C)c(NC(=O)/C=C/c2ccc(C)o2)c1 | 10.2
6 | CCn1nnnc1-c1ccc(OC)c(S(=O)(=O)Nc2ccc(Br)cc2)c1 | 58.3
7 | Cc1cc(/C=C2\C(=O)NC(=O)N(c3ccc4c(c3)OCO4)C2=O)c(C)n1-c1cccc([N+](=O)[O-])c1 | 52.7
8 | Cc1cc(=O)oc2c1c(C)nn2-c1ccc(Br)cc1 | 2.1
9 | O=c1oc2cc(O)c([N+](=O)[O-])cc2cc1-c1csc(-c2ccc(Cl)cc2)n1 | -11.3
10 | CC(Oc1ccc2oc(-c3ccccc3)c(C(=O)O)c2c1)C(=O)O (configuration not stated) | 59.2
11 | O=C(CSCC(=O)Nc1cccc(C(F)(F)F)c1)Nc1ccccc1 | -10.4
12 | N#C/C(=C/c1ccc(Cl)cc1)C(=O)Nc1cccc(Br)c1 | -9.8
13 | N#Cc1ccccc1N=C1CCCN1Cc1ccccc1 | 17.4
14 | O=C1OC(c2ccccc2)=C/C1=C/c1ccc2c(c1)OCO2 | -0.2
15 | CCOC(=O)c1c(-c2ccccc2)oc2ccc(OC(=O)c3ccco3)cc12 | 99.8
16 | COc1ccc(CC(=O)Nc2sc3c(c2C(=O)Nc2ccccc2Cl)CCCC3)cc1 | -9.7
17 | O=C(Nc1ccc2c(c1)OCO2)C(=O)Nc1ccc2c(c1)OCO2 | 21.3
18 | COCC(=O)Nc1ccc2ccccc2c1 | -2.7
19 | O=C(COc1ccccc1Cl)N1CCN(c2ccc([N+](=O)[O-])cc2)CC1 | -3.3
20 | CCc1ccc(-c2nc3cc(NC(=O)c4ccccc4OC)ccc3o2)cc1 | 8.5
21 | CCOc1cc(/C=C2\SC(=S)NC2=O)ccc1OCc1c(C)no[n+]1[O-] | 117
22 | Cc1ccc(C(=O)c2cccc(NC(=O)CC(C)C)c2)cc1C | 12.1
23 | COc1ccc(Cl)cc1/C=C1/C(=O)NN(c2cccc(Br)c2)C1=O | -1.3

Row | Compound | displacement [%]
24 | CCn1cc(/C=C2\C(=O)NC(=O)N(c3ccccc3)C2=O)c2ccccc21 | 25.2
25 | CN(C)c1ccc(-c2nc3cc(NC(=O)c4ccccc4Br)ccc3o2)cc1 | 1.6
26 | Cc1ccc(-c2[nH]n3c(=O)c4c(nc3c2C)CCC4)cc1 | 60.8
27 | O=C(CCCC(=O)OCC(F)(F)C(F)F)Nc1nccs1 | 9.8
28 | O=C(Nc1ccc(Cl)c(C(F)(F)F)c1)c1cccs1 | -5.7
29 | CCC1=NN2C(=N)/C(=C/c3ccc(-c4cccc(C(=O)O)c4)o3)C(=O)N=C2S1 | 1.4
30 | COc1ccccc1NC1=C(Cl)C(=O)N(c2ccc(C)cc2C)C1=O | 8.3
31 | CCSc1sc(CC)cc1C(=O)O | 15.4
32 | CC(=O)c1ccc(NC(=O)c2ccc(-c3ccc(Cl)cc3Cl)o2)cc1 | -1.3
33 | O=C1C2=C(Nc3ccccc3SC2c2ccc3c(c2)OCO3)c2ccccc21 (configuration not stated) | -16.3
34 | N#C/C(=C\c1ccc(I)o1)c1ccccc1 | -34
35 | COc1ccc(-n2c(SCC(=O)Nc3ccc(C)cc3)nc(O)c(Cc3ccccc3)c2=O)cc1 | 22.8
36 | O=C(Nc1ccccc1)Nc1nnc(Cc2cccc(Br)c2)s1 | 1.9
37 | Cc1ccc(C(=O)NCCCN2CCOCC2)c2ccccc12 | -1.8
38 | COc1ccc(C(=O)N=Nc2c(O)[nH]c3c(C)cc([N+](=O)[O-])cc23)cc1 | 115
39 | CCN(CC)c1ccc(NC(=O)c2cncc(Br)c2)cc1 | 84.2
40 | Cc1cc(C)cc(N=CC2=C(O)CC(c3ccccc3)CC2=O)c1 (configuration not stated) | 84.1
41 | N#Cc1c(-c2ccc(Br)cc2)cc(-c2ccc3c(c2)OCO3)c(C#N)c1N | 4.5
42 | Cc1cccc(OCC(=O)NC(C)c2ccccc2)c1 (configuration not stated) | -5.2
43 | O=S(=O)(Nc1ccc(SC(F)F)cc1)c1cccc2cccnc12 | 1.7
44 | COc1ccc(OC)c(CN2CCN(S(C)(=O)=O)CC2)c1 | -14
45 | O=C(NCC1CCS(=O)(=O)C1)OC1CCCCC1 (configuration not stated) | 2
46 | COCCOC(=O)c1ccc(NC(=O)COc2ccc3c(C)cc(=O)oc3c2)cc1 | 90.3

Row | Compound | displacement [%]
47 | N#C/C(=C/c1ccc(Sc2ccccc2)o1)C(=O)Nc1ccccc1 | -22.8
48 | NC(=O)c1ccccc1N=Cc1cc(Cl)cc(Cl)c1O | -7.2
49 | O=C(NCC1CCCO1)c1ccc(C2SCC(=O)N2Cc2ccccc2)cc1 (configuration not stated) | -12.3
50 | COc1ccc(/C=C2\C=C(c3ccc(Br)cc3)OC2=O)cc1[N+](=O)[O-] | 70
51 | CCCC(C)NC(=O)c1ccc(Cl)c([N+](=O)[O-])c1 (configuration not stated) | -0.1
52 | CCOC(=O)C1=C(O)/C(=C/c2ccc(N(C)C)cc2)SC1=Nc1cccc(Cl)c1 | -53.7
53 | O=C(NC(=S)Nc1ccc2oc(-c3ccccc3)nc2c1)c1ccccc1 | -10.6
54 | COc1cc(OC)c([N+](=O)[O-])cc1/C=C1/C(=O)NC(=O)N(c2ccc(Br)cc2)C1=O | 8.8
55 | c1ccc(-c2nc(N3CCOCC3)nc3ccccc23)cc1 | -1.9
56 | O=C(C1=C(O)C(=O)N(c2nncs2)C1c1ccc(F)cc1)c1cccs1 (configuration not stated) | 109
57 | O=C1C(=Cc2ccc(-c3ccccc3[N+](=O)[O-])o2)C(=O)c2ccccc21 | -3.3
58 | O=C1CCCC2=C1C(c1ccc([N+](=O)[O-])cc1)C1=C(CCCC1=O)N2c1ccc(Cl)cc1 | 17.8
59 | COc1ccc(/C=C2/SC(=O)N(CC(=O)Nc3ccc(F)c(Cl)c3)C2=O)cc1OC | 12.3
60 | COc1ccc(NC(=O)CCN2C(=O)/C(=C\c3cccc(OC)c3)SC2=S)cc1 | -5.5
61 | COc1ccc(C2/C(=C(\O)c3ccc(Cl)cc3)C(=O)C(=O)N2c2cccnc2)c(OC)c1 (configuration not stated) | -7.1
62 | O=C(N/N=C/c1cccs1)c1sc2cc(Cl)ccc2c1Cl | 7.2
63 | CCOC(=O)c1c(NC(C)=O)sc(I)c1-c1ccccc1 | 0.8
64 | OCCNCCOc1cccc(Cl)c1Cl | 2.8
65 | COc1cc(/C=C/C(=O)c2c(C)cc(C)[nH]c2=O)cc(OC)c1OC | 8.5
66 | Cc1cccc(N2C(=O)S/C(=C/c3ccc(N(C)C)cc3)C2=O)c1 | 95.7
67 | N#Cc1c(NCc2ccccc2)ccnc1SCc1ccccc1 | -4.8

From PubChem BioAssay AID1240 (Sanford-Burnham Center for Chemical Genomics, 2008)
